Inconclusive results are not listed. Activity calls are given as the source filed them. How the source made its calls: active means hit-call score of the fitted dose curve at least 0.9, where 1 is the maximum; inconclusive means response in the unintended direction; inactive means score below 0.9.
Tests used:
[1] = molecular target: Cellular tumor antigen p53 (Homo sapiens) (UniProt P04637); assay: TOX21_p53_BLA_p2_ratio: Tox21 HCT-116 p53 Agonism Beta-lactamase Assay, Ratio, Phase 2 (AID 2283592)
Method in brief: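 HCT-116 cells with p53-responsive beta-lactamase reporter, 4000 cells/well, preincubated 5 h, then compound in DMSO (217-fold dilution) for 16 h at 37C. CCF4-AM substrate 2 h at room temperature; 460/530 nm emission ratio fitted upward versus DMSO.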

[2] = molecular target: Cellular tumor antigen p53 (Homo sapiens) (UniProt P04637); assay: TOX21_p53_BLA_p3_ratio: Tox21 HCT-116 p53 Agonism Beta-lactamase Assay, Ratio, Phase 3 (AID 2283596)
Method in brief: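 HCT116 p53-bla cells (4000/well) given compound in DMSO (217-fold dilution) after 5 h, incubated 16 h at 37C. CCF4-AM substrate 2 h at room temperature; 460/530 nm emission ratio, gain fitted against DMSO.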

[3] = molecular target: Cellular tumor antigen p53 (Homo sapiens) (UniProt P04637); assay: TOX21_p53_BLA_p5_ratio: Tox21 HCT-116 p53 Agonism Beta-lactamase Assay, Ratio, Phase 5 (AID 2283599)
Method in brief: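 HCT-116 p53-bla cells (4000/well) plated 5 h, dosed with compound (217-fold DMSO dilution) for 16 h at 37 C; CCF4-AM substrate 2 h at room temperature. Activity is the 460/530 nm emission ratio (405 nm excitation), fitted in gain-of-signal direction versus DMSO.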

[4] = TOX21_p53_BLA_p4_viability: Viability Assessment in the Tox21 HCT-116 p53 Agonism Beta-lactamase Assay, Phase 4 (AID 2283597);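 further: hits lower the luminescence signal meaning cytotoxicity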
Method in brief: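 HCT-116 p53-bla cells, 4000/well, dosed after 5 h attachment and incubated 16 h at 37 °C, 5% CO2. Viability from CellTiter-Glo ATP luminescence after 30 min at room temperature, taken after the beta-lactamase read; loss of signal indicates cytotoxicity.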

[5] = molecular target: Cellular tumor antigen p53 (Homo sapiens) (UniProt P04637); assay: TOX21_p53_BLA_p4_ratio: Tox21 HCT-116 p53 Agonism Beta-lactamase Assay, Ratio, Phase 4 (AID 2283601)
Method in brief: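 HCT-116 p53 beta-lactamase reporter cells (4000/well) preincubated 5 h, then compound (217-fold dilution of DMSO stock) for 16 h at 37C. CCF4-AM substrate added 2 h at room temperature; 460/530 nm emission ratio fitted upward versus DMSO.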

[6] = TOX21_p53_BLA_p5_viability: Viability Assessment in the Tox21 HCT-116 p53 Agonism Beta-lactamase Assay, Phase 5 (AID 2283600)
Method in brief: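 HCT-116 p53 beta-lactamase reporter cells, 4000/well, were exposed to compound (pin transfer, 217-fold dilution) for 16 hours at 37C. Cellular ATP was read by CellTiter-Glo luminescence after 30 min at room temperature.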

Measured: AC50

Sequence of Cellular tumor antigen p53 (Homo sapiens) (P04637 whole entry, looked up): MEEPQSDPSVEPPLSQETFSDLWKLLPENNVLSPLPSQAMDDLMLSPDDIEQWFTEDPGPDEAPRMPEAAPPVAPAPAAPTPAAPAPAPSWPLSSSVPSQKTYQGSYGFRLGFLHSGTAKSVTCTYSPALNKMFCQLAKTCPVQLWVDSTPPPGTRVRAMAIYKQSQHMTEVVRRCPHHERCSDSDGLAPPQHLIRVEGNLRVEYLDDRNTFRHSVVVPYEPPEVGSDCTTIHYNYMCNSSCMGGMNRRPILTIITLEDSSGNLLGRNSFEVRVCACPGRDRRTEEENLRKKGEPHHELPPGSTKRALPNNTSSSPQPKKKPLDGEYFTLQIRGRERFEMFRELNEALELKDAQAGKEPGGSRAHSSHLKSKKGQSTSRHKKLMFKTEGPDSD

N#C/C=C/C#N
active: [2] 93.4 µM
inactive: [1] | [3]

Nc1cc(Cl)ccc1O
inactive: [4]
active: [1] 49.9 µM | [2] 59.7 µM | [3] 62.6 µM | [5] 54.8 µM

O=C1NCN(c2ccccc2)C12CCN(CCCOc1ccc(F)cc1)CC2
inactive: [1] | [2] | [4] | [6] | [5]

ClC=CCCl
inactive: [1] | [2] | [4] | [3] | [5]

C[C@H]1CNCCc2ccc(Cl)cc21
inactive: [1] | [2] | [4] | [5]

Cn1c(CCCC(=O)O)nc2cc(N(CCCl)CCCl)ccc21
inactive: [4]
active: [1] 27.1 µM | [2] 31.3 µM | [3] 33.1 µM | [5] 32.4 µM

CC(C)NC(C)C
inactive: [1] | [2] | [3] | [6] | [5]

CCOC(=O)c1ncn2c1CN(C)C(=O)c1c(I)cccc1-2
inactive: [1] | [2] | [4] | [3] | [5]

c1ccc2c(c1)Sc1ccccc1N2C[C@@H]1CN2CCC1CC2
active: [5] 43.6 µM
inactive: [1] | [2] | [4] | [3]
